These results are taken from PubChem BioAssay (Tox21).

Several values for one entry are separate records, joined by “and”; a condition that tells them apart may be missing. Equal values may be shown once. Records with an inconclusive call do not appear. Activity calls are given as the source filed them. Unless noted, calls come from the whole dose curve; as a rule, active = well fitted curve in the direction sought with a large enough effect in the repeat runs; inconclusive = weak or mixed curves; inactive = no such curve, though single readings can be large; an effect the other way counts as inactive or inconclusive.

Test [1] can be described thus: qHTS assay to identify small molecule antagonists of the retinoid acid receptor (RAR) signaling pathway - cell viability counter screen (AID 1159551). Note: nearly all actives have a fitted effect of over 35% in size. The gist of the method: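 Following overnight attachment, C3RL4 reporter cells received DMSO-dissolved compounds and then retinol (1 uM final). Six hours later at 37 C, ATP content was measured by CellTiter-Glo luminescence.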
(In general: qHTS replaces the single test concentration by a dilution series.)

A short description of test [2]: qHTS assay to identify small molecule antagonists of the retinoic acid receptor (RAR) signaling pathway (AID 1159552; note: nearly all actives have a fitted effect of over 50% in size; note: potency is the fitted concentration of half-maximal effect). The gist of the method: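 Luminescence from a RARE luciferase reporter in C3RL4 cells served as read-out. Cells received compounds together with 1 uM final retinol and incubated 6 hr at 37 C before detection reagent was added for 30 min at room temperature.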

In test [3] the target is Luciferin 4-monooxygenase (Photinus pyralis) (UniProt P08659). Briefly: qHTS assay to identify small molecule inhibitors of firefly luciferase (AID 1224835). Note: nearly all actives have a fitted effect of over 25% in size. Note: potency is the fitted concentration of half-maximal effect. In outline: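 Inhibition of purified Photinus luciferase is measured by luminescence. Substrate levels (D-luciferin, ATP) sit at their KM values. Each compound is tested in a concentration series.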
The nature of test [4]: qHTS assay to identify small molecule agonists of the constitutive androstane receptor (CAR) signaling pathway - cell viability counter screen (AID 1224836). Note: nearly all actives have a fitted effect of over 45% in size. Note: potency is the fitted concentration of half-maximal effect. In outline:
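Viability read-out: CellTiter-Fluor fluorescence after 23 h compound exposure at 37 C/5% CO2 in double-stable HepG2-CYP2B6-hCAR cells, with PK11195 present at 0.75 uM final; compounds tested in 15-point titration.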

Test [5] can be described thus: qHTS assay to identify small molecule antagonists of the constitutive androstane receptor (CAR) signaling pathway - cell viability counter screen (AID 1224837). Note: nearly all actives have a fitted effect of over 45% in size. Note: potency is the fitted concentration of half-maximal effect. The gist of the method: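 Fluorescence from CellTiter-Fluor served as the viability signal. Human hepatoma HepG2 cells stably bearing hCAR and CYP2B6-2.2kb received compound plus CITCO (50 nM final) for 23 hr.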

A short description of test [6]: qHTS assay to identify small molecule antagonists of the estrogen related receptor signaling pathway with the pleiotropic PPARgamma coactivator (PGC) from Tox21 10K library (AID 1224841; call rule not given here; note: actives are mostly falling curves and most rising ones were filed inactive; nearly all actives have a fitted effect of over 50% in size; note: potency is the fitted concentration of half-maximal effect). The gist of the method:
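Compound exposure ran 18 hours at 37 C in PGC/ERR cells (2,000/well) that had first rested 6 hours in a 37 C/5% CO2 incubator. Luciferase activity was then detected with One-Glo after a 30-minute room-temperature step.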

Test [7] in a line: qHTS assay to identify small molecule agonists of the estrogen related receptor signaling pathway with the pleiotropic PPARgamma coactivator (PGC) from Tox21 10K library (AID 1224842). Note: nearly all actives have a fitted effect of over 15% in size. The gist of the method:
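Luminescence from One-Glo (30 min, room temperature) measured after PGC/ERR cells had 18 h at 37 C with pinned compound (23 nL in DMSO). Cells had been seeded at 2,000 per well and pre-incubated 6 h.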

Test [8] deals with Thyrotropin receptor (Homo sapiens) (UniProt P16473). Put plainly: qHTS assay to identify small molecule agonists of the thyroid stimulating hormone receptor (TSHR) signaling pathway (AID 1224843; calls by dose curve; note: nearly all actives have a fitted effect of over 45% in size; note: potency is the fitted concentration of half-maximal effect). In outline:
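HEK293 cells stably bearing the thyrotropin receptor were plated at 800 cells/well and challenged with compound (30 min, RT). Accumulated cAMP was quantified via cAMP-d2 competing for cryptate-tagged antibody.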

Test [9] can be described thus: qHTS assay to identify small molecule agonists of the retinoic acid receptor (RAR) signaling pathway (AID 1159553). In outline:
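Cell line C3RL4, RARE luciferase reporter. Treatment: compounds in DMSO, 6 hr, 37 C, 5% CO2, after overnight plating. Detection: luminescence, 30 min RT after reagent.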

Test [10] concerns the target Nuclear receptor subfamily 1 group I member 3 (Homo sapiens) (UniProt Q14994). Briefly: qHTS assay to identify small molecule antagonists of the constitutive androstane receptor (CAR) signaling pathway (AID 1224838).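 Note: HepG2 cells stably expressing hCAR with CYP2B6 luciferase reporter stimulated by CITCO; nearly all actives have a fitted effect of over 40% in size.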 Note: potency is the fitted concentration of half-maximal effect. The gist of the method:
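Quantitative HTS in double-stable HepG2-CYP2B6-hCAR cells. After 4 h plating, cells get compound (15 concentrations) and CITCO at 50 nM final, incubate 24 h at 37 C, then ONE-Glo luminescence is read.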

For test [11] the target is unchanged. Put plainly: qHTS assay to identify small molecule agonists of the constitutive androstane receptor (CAR) signaling pathway (AID 1224839). Note: nearly all actives have a fitted effect of over 15% in size. Note: potency is the fitted concentration of half-maximal effect. In outline:
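Luminescence read-out (ONE-Glo, 30 min, room temperature) from double-stable HepG2-CYP2B6-hCAR cells exposed 24 h to 15-point compound series in presence of 0.75 uM PK11195 final.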

Test [12] is described as follows: qHTS assay to identify small molecule antagonists of the estrogen related receptor signaling pathway with the pleiotropic PPARgamma coactivator (PGC) from Tox21 10K library - cell viability counter screen (AID 1224840; active = well fitted cell-killing curve with a large enough effect in the repeat runs, not every such curve was filed as active; note: nearly all actives have a fitted effect of over 40% in size; note: potency is the fitted concentration of half-maximal effect). The gist of the method: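 Compounds in DMSO, alongside positive and negative controls, were pinned onto PGC/ERR cells (2,000 per well). Exposure lasted 17.5 hours at 37 C, followed by a 30-minute CellTiter-Fluor incubation and fluorescence reading.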

Test [13] can be described thus: qHTS assay to identify small molecule antagonists of the estrogen related receptor (ERR) signaling pathway from Tox21 library - cell viability counter screen (AID 1224834). Note: nearly all actives have a fitted effect of over 30% in size. Note: potency is the fitted concentration of half-maximal effect. In outline:
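Viability readout (CellTiter-Fluor fluorescence, 30 min at 37 C) multiplexed with the ERR assay; cells treated 17.5 h at 37 C with compounds delivered in DMSO.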

A short description of test [14]: qHTS assay to identify small molecule agonists of the RXR signaling pathway - cell viability counter screen (AID 1159529). Note: nearly all actives have a fitted effect of over 50% in size. Note: potency is the fitted concentration of half-maximal effect. The gist of the method:
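Luminescence from CellTiter-Glo (30 min, RT) measured viability in the same wells as the beta-lactamase reporter readout. Cells: GeneBLAzer RXR-alpha HEK 293T, 2% charcoal-stripped FBS. Compound exposure 16 hr, 37 C.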

Nuclear receptor subfamily 1 group I member 3 (Homo sapiens), sequence (Q14994 whole entry, looked up): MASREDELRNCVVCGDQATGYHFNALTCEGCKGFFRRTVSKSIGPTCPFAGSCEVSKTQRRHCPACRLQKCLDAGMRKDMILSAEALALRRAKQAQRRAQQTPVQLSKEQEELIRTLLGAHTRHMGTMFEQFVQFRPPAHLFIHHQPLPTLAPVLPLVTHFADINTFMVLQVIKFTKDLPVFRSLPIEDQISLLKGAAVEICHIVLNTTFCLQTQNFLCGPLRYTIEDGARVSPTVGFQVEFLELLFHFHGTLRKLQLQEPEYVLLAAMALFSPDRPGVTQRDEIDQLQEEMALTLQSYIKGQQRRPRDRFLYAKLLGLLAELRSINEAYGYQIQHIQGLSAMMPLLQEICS
Thyrotropin receptor (Homo sapiens), sequence (P16473 whole entry, looked up): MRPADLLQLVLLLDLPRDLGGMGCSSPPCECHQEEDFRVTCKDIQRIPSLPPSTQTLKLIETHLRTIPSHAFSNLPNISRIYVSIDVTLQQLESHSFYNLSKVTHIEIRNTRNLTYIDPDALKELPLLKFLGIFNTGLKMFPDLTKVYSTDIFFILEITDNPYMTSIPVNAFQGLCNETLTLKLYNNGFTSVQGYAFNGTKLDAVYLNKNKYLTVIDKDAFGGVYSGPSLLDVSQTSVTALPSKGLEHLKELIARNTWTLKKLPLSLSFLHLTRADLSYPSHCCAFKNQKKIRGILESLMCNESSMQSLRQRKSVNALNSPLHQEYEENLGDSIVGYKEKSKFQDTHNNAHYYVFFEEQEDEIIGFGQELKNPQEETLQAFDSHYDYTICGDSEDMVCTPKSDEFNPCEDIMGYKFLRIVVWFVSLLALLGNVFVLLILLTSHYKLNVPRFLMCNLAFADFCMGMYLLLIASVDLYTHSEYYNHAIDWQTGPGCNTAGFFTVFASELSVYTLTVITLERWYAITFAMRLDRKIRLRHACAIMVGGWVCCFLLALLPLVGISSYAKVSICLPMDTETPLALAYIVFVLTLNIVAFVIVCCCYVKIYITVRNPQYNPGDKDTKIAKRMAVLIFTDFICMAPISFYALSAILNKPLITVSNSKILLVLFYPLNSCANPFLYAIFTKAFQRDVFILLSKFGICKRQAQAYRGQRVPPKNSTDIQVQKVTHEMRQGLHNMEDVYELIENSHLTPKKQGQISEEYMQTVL
Luciferin 4-monooxygenase (Photinus pyralis), sequence (P08659 whole entry, looked up): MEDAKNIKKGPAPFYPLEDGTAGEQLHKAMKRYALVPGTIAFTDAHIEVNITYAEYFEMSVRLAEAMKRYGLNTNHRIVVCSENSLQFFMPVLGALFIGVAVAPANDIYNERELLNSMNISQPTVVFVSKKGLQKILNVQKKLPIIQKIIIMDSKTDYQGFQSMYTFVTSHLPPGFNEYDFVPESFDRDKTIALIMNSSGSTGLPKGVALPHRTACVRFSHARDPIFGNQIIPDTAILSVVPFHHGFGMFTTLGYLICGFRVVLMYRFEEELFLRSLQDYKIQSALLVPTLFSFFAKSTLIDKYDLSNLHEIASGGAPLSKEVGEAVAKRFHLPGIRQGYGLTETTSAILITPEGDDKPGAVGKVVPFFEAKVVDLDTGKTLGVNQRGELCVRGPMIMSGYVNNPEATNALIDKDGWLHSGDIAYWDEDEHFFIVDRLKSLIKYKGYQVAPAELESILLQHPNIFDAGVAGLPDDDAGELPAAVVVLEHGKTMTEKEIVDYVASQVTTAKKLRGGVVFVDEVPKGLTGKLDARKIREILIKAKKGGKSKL

On to `CCOP(=S)(NC(C)C)Oc1ccccc1C(=O)OC(C)C` (stereo unspecified), for which the Potency entry in test [1], in test [3], in test [4], in [5], in test [7] and in [8] was “inactive” throughout. Also, the Potency in test [2] is 54.5 µM (active); in test [6] it was 30.6 µM (active).
On to `CC(C)(C)c1ccc(OP(=O)(Oc2ccccc2)Oc2ccccc2)cc1`, for which the Potency entry in test [1], in [9], in [3], in test [4], in test [5] and in [10] was “inactive” throughout. The Potency result in test [12] and in test [7] was “inactive” each time. In addition, the Potency is 48.9 µM (active) in test [11] and 7.74 µM (active) in [6].
With `N#Cc1c2ccccc2cc2ccccc12`, the Potency result in test [1], in [2], in test [9], in test [13], in test [3] and in test [11] was “inactive” in each case. The Potency entry in [6], in [7] and in test [8] was “inactive” each time.
Regarding `O=c1[nH]c(Cl)c(Cl)cc1Cl`, the Potency entry in [1], in test [2], in test [9], in [13], in [3] and in [4] was “inactive” in each case. Moreover, the Potency result in test [5], in test [10], in test [11], in test [12] and in test [8] was “inactive” each time.
As to `c1ccc2nc(N3CCNCC3)ccc2c1`, the Potency entry in [1], in [2], in [9], in [13], in test [3] and in [4] was “inactive” each time. The Potency result in [5], in test [10], in [11] and in [12] was “inactive” throughout.
With `ClC1=C(Cl)[C@]2(Cl)[C@@H]3[C@H]4C[C@H]([C@@H]5O[C@H]45)[C@@H]3[C@@]1(Cl)C2(Cl)Cl`, the Potency entry in [1], in test [2], in test [13], in test [3], in test [4] and in test [5] was “inactive” throughout. The Potency entry in [12] and in [7] was “inactive” throughout. Moreover, the Potency in test [8] is 4.32 µM (active).
As to `Cc1c([N+](=O)[O-])c(C)c([N+](=O)[O-])c(C(C)(C)C)c1[N+](=O)[O-]`, the Potency entry in test [1], in test [2], in [9], in [13], in test [3] and in test [4] was “inactive” in each case. Also, the Potency result in test [5], in test [10], in test [12] and in test [6] was “inactive” each time. Also, in test [11], the Potency was 34.4 µM (active).
As to `CCC(C)c1cccc(C(C)CC)c1O` (stereo unspecified), the Potency entry in [14], in test [9], in test [3], in [4] and in [5] was “inactive” each time.
On to `CN1CCc2cc(Cl)c(O)cc2[C@H]2c3ccccc3CC[C@@H]21`, for which the Potency entry in [1], in test [13], in test [3], in test [10], in test [11] and in test [12] was “inactive” each time. For the same molecule, the Potency entry in [6] and in [8] was “inactive” each time.
Consider `CCCCC/C=C\C/C=C\C/C=C\C/C=C\CCCC(=O)NCC(=O)O`, for which the Potency result in [1], in [2], in [9], in test [13], in [3] and in [4] was “inactive” each time. Further, the Potency result in test [5], in test [10] and in [12] was “inactive” each time.
In the case of `COC(=O)N(OC)c1ccccc1COc1ccn(-c2ccc(Cl)cc2)n1`, the Potency result in test [14], in test [9], in test [5], in test [10], in [12] and in test [7] was “inactive” each time. Further, the Potency entry in [8] was “inactive”. Also, the Potency is 24.3 µM (active) in test [11] and 0.486 µM (active) in test [6].
`Cc1ccccc1OP(=O)(Oc1ccccc1C)Oc1ccccc1C`: the Potency result in test [1], in test [13], in test [3], in test [4], in [5] and in test [10] was “inactive” each time. The Potency result in [12], in test [7] and in test [8] was “inactive” throughout. Moreover, the Potency in test [11] is 21.8 µM (active).
Take `CC(C)C(Br)C(=O)NC(N)=O` (stereo unspecified): the Potency result in test [14], in test [13], in test [3], in test [4], in test [5] and in test [10] was “inactive” each time. The Potency result in [11], in test [12] and in [8] was “inactive” throughout.
Take `C=CCOC(=O)c1ccccc1N`: the Potency entry in test [1], in test [2], in test [9], in test [13], in test [4] and in test [5] was “inactive” throughout. The Potency entry in test [10], in test [12] and in test [8] was “inactive” throughout.
Turning to `O=S1(=O)OCC2C(CO1)C1(Cl)C(Cl)=C(Cl)C2(Cl)C1(Cl)Cl` (stereo unspecified), the Potency was 43.6 µM (active) in [14], 39.9 µM (active) in test [3], 17.2 µM (active) in test [11] and 17.2 µM (active) in test [8]. Further, the Potency result in test [12] was “inactive”.
Regarding `CCC(OC(C)=O)C(CC(C)NC)(c1ccccc1)c1ccccc1` (stereo unspecified), the Potency result in [1], in [3], in test [11], in test [7] and in test [8] was “inactive” each time. The Potency is 30.9 µM (active) in test [2]; 69.2 µM (active) in test [13]; 69.2 µM (active) in test [4]; 69.2 µM (active) in [5]; 69.2 µM (active) in test [10]; 69.2 µM (active) in test [12].
For the molecule `O=[N+]([O-])[O-].[Tl+]`, the Potency result in test [1], in test [9], in test [4], in test [5], in test [12] and in test [8] was “inactive” in each case.
As to `CCN(CC)C(=S)S`, the Potency in test [14] was 19.4 µM (active); in [13] it was 54.9 µM (active) and 13.6 µM (active) and 24.3 µM (active); in test [4], 54.9 µM (active) and 12.1 µM (active) and 19.3 µM (active); in test [5], 13.6 µM (active) and 17.2 µM (active); in test [12], 30.9 µM (active) and 6.08 µM (active) and 13.7 µM (active). Moreover, the Potency result in test [3] and in test [8] was “inactive” in each case.
